From PubChem BioAssay AID720613 (Broad Institute, 2013)
Results filed as inconclusive are left out. Active and inactive are the calls of the source.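 How the source made its calls: active means falling viability signal at all three exposure times, each curve midpoint within twice the top tested dose; inconclusive means exposure times disagree or curves are weak or poorly fitted; inactive means all exposure times inactive, including rising signal.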

Assay: SNB-75 astrocytoma cell viability, late-stage follow-up, mechanism study for HRAS target identification, Alamar Blue fluorescence, 8-48 h, dry powder (AID 720613)

Compound	outcome
Cc1onc(C(=O)N2CCN(C(c3ccncc3)c3ccncc3)CC2)c1[N+](=O)[O-]	inactive
CCC(=O)N(c1ccc(OC)c(Cl)c1)C(C(=O)NCCc1ccccc1)c1cccs1 (configuration not stated)	inactive
